Test results taken from PubChem BioAssay AID2568 (National Center for Advancing Translational Sciences (NCATS), 2010).
Results filed as inconclusive are left out. Calls of active or inactive are those of the source. Calls follow the shape of the full dose curve.

Biological target: Neuropeptide S receptor (Homo sapiens) (UniProt Q6W5P4)
Assay: Confirmation Concentration-Response Assay for Antagonists of the Neuropeptide S Receptor: cAMP Signal Transduction, SAR for Probe
Settings: CHO-NPSR cells, cAMP TR-FRET, antagonist mode; series mostly up to 47.8 µM
Outline: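 CHO cells stably expressing NPSR (1200 cells/well, cultured 16–30 h) received compound at up to 46 μM final. They were then stimulated for 60 min at 37 °C with reagent containing 100 nM NPS and RO-201724. cAMP was read by LANCE TR-FRET (665/620 ratio), and IC50 came from Hill-equation fits.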

Chain of Neuropeptide S receptor (Homo sapiens) (Q6W5P4 whole entry, looked up): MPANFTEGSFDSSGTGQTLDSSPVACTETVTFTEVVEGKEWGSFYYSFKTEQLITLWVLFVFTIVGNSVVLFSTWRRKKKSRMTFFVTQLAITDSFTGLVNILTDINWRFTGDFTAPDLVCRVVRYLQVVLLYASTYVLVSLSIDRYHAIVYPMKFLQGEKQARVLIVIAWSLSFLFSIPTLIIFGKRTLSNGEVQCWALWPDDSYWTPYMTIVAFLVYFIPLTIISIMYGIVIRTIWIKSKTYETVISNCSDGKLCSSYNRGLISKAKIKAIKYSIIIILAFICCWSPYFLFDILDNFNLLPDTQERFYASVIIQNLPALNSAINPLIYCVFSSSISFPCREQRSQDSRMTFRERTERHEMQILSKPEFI

Potency, active:
COc1ccc(C2c3c(ncn(CCc4ccccc4)c3=N)Oc3ccc4ccccc4c32)cc1OC (centres undefined) 24.4 µM
COc1cccc(C2c3c(ncn(-c4ccccc4-c4ccccc4)c3=N)Oc3ccc4ccccc4c32)c1 (centres undefined) 38.7 µM
COc1cccc(C2c3c(ncn(-c4ccccc4C)c3=N)Oc3ccc4ccccc4c32)c1 (centres undefined) 9.72 µM
COc1cccc(C2c3c(ncn(-c4ccc(C)cc4)c3=N)Oc3ccc4ccccc4c32)c1 (centres undefined) 12.2 µM
COc1cccc(C2c3c(ncn(-c4cccc(Br)c4)c3=N)Oc3ccc4ccccc4c32)c1 (centres undefined) 19.4 µM
COc1cccc(C2c3c(ncn(-c4cccnc4)c3=N)Oc3ccc4ccccc4c32)c1 (centres undefined) 12.2 µM
COc1cccc(C2c3c(ncn(-c4cccc(C)c4)c3=N)Oc3ccc4ccccc4c32)c1 (centres undefined) 12.2 µM
COc1cccc(C2c3c(ncn(-c4ccc(C#N)cc4)c3=N)Oc3ccc4ccccc4c32)c1 (centres undefined) 15.4 µM
COc1cccc(C2c3c(ncn(-c4ccccc4OC)c3=N)Oc3ccc4ccccc4c32)c1 (centres undefined) 6.14 µM
CCC(C)(CCN1CCOCC1)N(Cc1cc2ccccc2n(C)c1=O)C(=O)C1CCCCC1 (centres undefined) 0.308 µM

Potency, inactive:
COc1ccc(C2C3=C(N=CN(CCN4CCOCC4)C3N)Oc3ccccc32)cc1OC (centres undefined)
C[n+]1cc(C(O)(c2ccccc2)c2ccccc2)n2ccccc21
O=P(c1ccccc1)(c1ccccc1)c1cnc2ccccn12
Cc1nc2ccccn2c1P(=O)(c1ccccc1)c1ccccc1
